Screening results deposited in PubChem BioAssay by National Center for Advancing Translational Sciences (NCATS).
FLuc modulator: counter-screen for miR-21 project: firefly luciferase inhibitors or activators. P08659. purified FLuc, Km substrates, luminescence inhibition. Potency, µM (doses to about 57.5 µM), for the others: at the top dose activity change, negative = inhibition, usual class: inhibitors. 6.9% of 360,000 active. AID 588342;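 note: plate controls were vehicle for no effect and reference inhibitor for full effect; nearly all actives have a fitted effect of over 55% in size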
Target sequence (P08659 whole entry, looked up): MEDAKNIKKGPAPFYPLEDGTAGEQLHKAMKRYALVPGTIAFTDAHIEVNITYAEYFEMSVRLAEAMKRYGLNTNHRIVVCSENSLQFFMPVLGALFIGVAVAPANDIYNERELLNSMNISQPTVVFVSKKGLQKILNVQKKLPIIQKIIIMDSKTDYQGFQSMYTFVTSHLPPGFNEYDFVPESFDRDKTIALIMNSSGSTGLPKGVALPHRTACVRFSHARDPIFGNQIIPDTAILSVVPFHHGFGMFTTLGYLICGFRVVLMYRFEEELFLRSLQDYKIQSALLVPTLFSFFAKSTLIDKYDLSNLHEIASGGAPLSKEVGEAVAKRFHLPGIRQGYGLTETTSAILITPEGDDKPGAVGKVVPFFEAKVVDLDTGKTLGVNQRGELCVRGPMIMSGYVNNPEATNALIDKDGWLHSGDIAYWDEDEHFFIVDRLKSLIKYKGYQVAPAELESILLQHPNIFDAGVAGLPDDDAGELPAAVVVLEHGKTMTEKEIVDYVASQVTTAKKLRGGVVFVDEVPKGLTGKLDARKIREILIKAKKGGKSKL
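Purified P. pyralis luciferase, 10 nM final, with Km-level 10 uM D-luciferin and 10 uM ATP in 50 mM Tris acetate pH 7.5, 10 mM Mg acetate, 0.01% Tween-20, 0.05% BSA; 6-point qHTS titration about 60 µM downward; luminescence read.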
ELG1 genotox: inducers of genotoxicity in HEK293T ELG1-luciferase cells | Potency, µM (top dose mostly 46 µM), without a hit: at the top dose activity change, positive = activation, usual class: activators | HEK293T ELG1-luciferase reporter, luminescence, 16 h | 1.3% of 330,000 active; note: % of control where 0% means no effect; nearly all actives have a fitted effect of over 60% in size
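Genotoxicity was scored as increased ELG1-luciferase reporter signal, measured by ONE-Glo luminescence (30 min, room temperature). Compound or vehicle exposure of the HEK293T reporter cells lasted 16 hr at 37°C.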
SMN2 splice up: SMN2 splice variant enhancement; Potency, µM (series often up to 46.1 µM), for inactives: top-dose activity change, positive = activation, actives largely listed as activators; HEK293 SMN2-luciferase splicing reporter, luminescence, 30-36 h; 2.8% of 210,000 active; AID 1458; note: % of control where 0% means no effect; nearly all actives have a fitted effect of over 55% in size
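qHTS luciferase splicing reporter: luminescence rises when SMN2 exon 7 is included in transfected HEK293 cells. Compound exposure lasted 30-36 h at 37C, with 4.5 mM final sodium butyrate as control, followed by a ONE-Glo read.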
NPC1 promoter act: activators of NPC1 promoter | Huh7 NPC1 promoter luciferase reporter, 24 h | Potency, µM (doses to about 9.22 µM), for the others: top-dose activation, hits mostly activators | 2.4% of 320,000 active; note: % of control where 0% means no effect; nearly all actives have a fitted effect of over 60% in size
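Cells: Huh7 expressing luciferase under the NPC1 promoter, 1500/well. Seeded 2 h, compound added, incubated 24 h at 37 °C. Luciferase reagent, 10 min ambient, then luminescence.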
Luc counter: Kinase-Glo luciferase inhibition (counter-screen). Potency, µM (doses to about 38.3 µM), without a hit: at the top dose activity change, negative = inhibition, usual class: inhibitors. 0.28% of 200,000 active. Q27757. AID 1379. Kinase-Glo luciferase, ATP luminescence, 8 min; note: % is set by controls: 0 for no effect and ±100 for the full control effect; nearly all actives have a fitted effect of over 60% in size
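Light output from Kinase-Glo luciferase with luciferin and 10 uM ATP in 50 mM imidazole pH 7.2, KCl, MgCl2, Tween 20, BSA; compound pin-delivered, 8-min ambient incubation, then luminescence read.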
Rab9 prom act: activators of Rab9 promoter; Huh7 Rab9 promoter-luciferase reporter, luminescence, 24 h; 2.8% of 320,000 active; AID 485297; Potency, µM (titrated, usually from 9.22 µM), for inactives: at the highest dose activation, negative = inhibition, usual class: activators; note: % of control where 0% means no effect; nearly all actives have a fitted effect of over 60% in size
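Cells were plated at 1500 per well in reduced-serum medium with 10% FBS and left 2 h. Compound in DMSO was then added for 24 h at 37 °C. Reporter signal was read by luminescence after 10 min with luciferase detection reagent.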
* marks the source's active call; other numbers are inactive results; ? = inconclusive; / = no result given; [ ] = remark or other dose. An excerpt weighted towards active compounds, which were near 7.3% of everything screened. Calls come from the whole dose curve; as a rule, active = well fitted curve in the direction sought with a large enough effect; inconclusive = small, poorly fitted or top-dose-only effect, or another doubt; inactive = no such curve, though single readings can be large; an effect the other way counts as inactive or inconclusive. Potency is the fitted concentration of half-maximal effect.

SMILES	FLuc modulator	ELG1 genotox	SMN2 splice up	NPC1 promoter act	Luc counter	Rab9 prom act
Cc1ccc(CSc2nc3ccc(NC(=O)COc4ccccc4)cc3s2)cc1	2%	/	/	/	/	/
Cc1cc(O)c(C(=O)Cc2csc(C)n2)c(O)c1	27µM*	?	?	?	-2%	4µM*
O=C1c2ccccc2S(=O)(=O)N1Cc1nc2ccccc2s1	19µM*	16%	-69%	?	-1%	-11%
COc1ccc(C2C(C(C)=O)=C(O)C(=O)N2CCCn2ccnc2)cc1 (centres undefined)	1%	-1%	-8%	-1%	-1%	-7%
Cc1ccc(-c2nc3cccnc3s2)cc1NS(=O)(=O)c1cccs1	27µM*	10%	/	10%	/	15%
CC1CCc2sc(C(=O)NNS(=O)(=O)c3ccc(F)c(F)c3F)cc2C1 (centres undefined)	11µM*	6%	/	0%	/	0%
Cc1ccc(C(=O)Cc2nc3ccccc3[nH]2)cc1	6µM*	3.5µM*	/	2µM*	/	4.5µM*
O=C(Nc1nc2ccccc2[nH]1)NC1CCCCC1	1.5µM*	2.6µM*	/	0.45µM*	/	0.4µM*
CC1(C)CC(=O)c2cnc(N3CCc4ccccc4C3)nc2C1	2.7µM*	1.8µM*	-35%	2.8µM*	-1%	?
Cc1cc2nn(-c3ccccc3)nc2cc1NC(=O)Cc1ccc(Cl)cc1	-6%	/	?	/	/	/
COc1cccc(-n2c(SCC(=O)Nc3ccc(F)cc3F)nc3c([nH]c4ccccc43)c2=O)c1	-1%	/	/	/	/	/
O=C(CN1C(=O)/C(=C/c2ccco2)SC1=S)Nc1ccc(C(=O)O)c(O)c1	19µM*	4%	/	0%	/	2%
COc1c(F)c(F)c(C(=O)O)c(Nc2ccc(C)cc2)c1F	-5%	1%	-4%	2%	1%	-3%
c1ccc(CSCc2cn3ccsc3n2)cc1	27µM*	16µM*	13µM*	?	2%	2.8µM*
CCOc1ccccc1/C=N/NC(=O)c1ccc(Cn2cc([N+](=O)[O-])cn2)o1	6%	1%	6%	-2%	0%	-5%
Cc1cccc(NCc2nc3ccccc3n2CCOc2ccccc2C)c1	1%	/	-41%	/	/	/
O=C(NC1CC1)c1ccc(Cn2c(SCc3ccc(F)cc3)nc3cccnc32)cc1	1.7µM*	/	/	/	/	/
CC(=O)CCc1ccc(OCCCOc2cccc3cccnc23)cc1	21µM*	3%	/	5%	/	0%
O=C(O)c1cccc(NC(=O)c2ccc3c(c2)C(=O)N(c2ccccc2)C3=O)c1	0.27µM*	4%	/	2%	/	-2%
CC(C)c1ccc2c(c1)C1Cc3ccccc3C1N2 (centres undefined)	15µM*	?	21%	16%	-1%	8%
CN(C)/N=C/c1ccc(N2CCOCC2)cc1	17µM*	4%	?	?	-19%	2.5µM*
CCOC(=O)c1ccc(OCc2nc(-c3cccs3)no2)cc1	-1%[2.3 µM]	-5%	12%	12%	-1%	9%
CN(C1=NS(=O)(=O)c2ccccc21)c1ccc(OC(=O)c2ccccc2)cc1	2%	-1%	/	-2%	/	-3%
Oc1ccc(/C=N/N2CCOCC2)c(O)c1O	?	-14%	9%	-4%	-12%	6%
O=C(Nc1nc2ccccc2[nH]1)Nc1ccccc1F	1.1µM*	1.2µM*	/	?	/	?
SMILES	FLuc modulator	ELG1 genotox	SMN2 splice up	NPC1 promoter act	Luc counter	Rab9 prom act
CCc1ccccc1NC(=O)c1cnc2scc(C)n2c1=O	?	15%	?	21%	2%	29%
O=C(/C=C/C=C/c1ccccc1)c1ccco1	3µM*	15%	/	?	/	25%
COc1ccccc1N1CCN(C(=O)c2ccc(S(=O)(=O)N3CCCC3)cc2)CC1	1%[2.3 µM]	-10%	8%	1%	3%	-2%
Cc1cc2n(n1)C(c1ccccc1)Nc1ccccc1-2 (centres undefined)	4%	7%	-25%	2%	-3%	-6%
CC(=O)Nc1sc2c(c1C#N)CCCC2	3%	/	-5%	/	11%	/
Cc1ccccc1NC(=O)CSc1nc2scc(C)c2c(=O)[nH]1	2%	?	/	2%	/	-1%
Cc1cc(C)cc(NC(=O)NCC2CCN(Cc3cc(C)ccc3C)CC2)c1	1%	-1%	3%	0%	/	-1%
O=C(COC(=O)C(O)C(O)C(=O)OCC(=O)c1ccc(C(F)(F)F)cc1)c1ccc(C(F)(F)F)cc1 (centres undefined)	-2%	1%	/	-2%	/	-3%
O=C(c1cc(-c2cccs2)on1)N1CCN(C(c2ccccc2)c2ccccc2)CC1	1%	-8%	-14%	-32%	-2%	-54%
COCCOC(=O)c1[nH]c2c(c1C)C(=O)C(C(=O)OC)C(C)C2 (centres undefined)	9.5µM*	16µM*	11µM*	?	-5%	3.5µM*
C=CCNC(=O)/C(C#N)=C/c1ccc2c(c1)OCCO2	12µM*	13%	-5%	0%	-5%	7%
CSc1nc2ccc(NC(=O)C3CCCO3)cc2s1 (centres undefined)	12µM*	10µM*	13µM*	3.5µM*	0%	3.5µM*
Fc1ccccc1-n1ncc2c1ncn1nc(-c3ccccc3Cl)nc21	0.95µM*	/	5%	/	/	/
O=C1/C(=C/c2ccccn2)SC(=S)N1CCc1ccccc1	-3%	?	/	?	/	3.5µM*
O=C(Nc1ccc2oc(-c3ccc(Cl)cc3)nc2c1)c1ccc2ccccc2c1	1%	/	-6%	/	/	/
COc1ccc(C(=O)Nc2ccccc2C(=O)N/N=C/c2ccncc2)cc1OC	0.24µM*	-4%	/	2µM*	/	?
CCN(CC)S(=O)(=O)c1ccc(NC(=O)COC(=O)c2cnc(C)cn2)cc1	-2%	2%	26%	-10%	7%	-5%
O=C(Nc1ccc(Cl)cc1)c1ccc2nsnc2c1	?	16%	11µM*	2.5µM*	-1%	4µM*
COc1ccc(-c2cn3c(C)c(C(=O)NC(C)(C)C)sc3n2)cc1	5.4µM*	?	/	2µM*	/	0.63µM*
NC(=O)C(NC(=O)OCc1ccccc1)c1ccccc1 (centres undefined)	1%	-2%	/	2%	/	1%
CCC1CCCCN1CCCNC(=O)Cn1nc(C)n2nc(-c3ccccc3)cc2c1=O (centres undefined)	0%	-2%	/	-3%	/	-4%
C/C(=N\NC(=O)c1cc2ccccc2cc1O)c1cccs1	3.8µM*	?	/	0.56µM*	/	0.63µM*
O=C(NCc1ccc2c(c1)OCO2)c1cccc(F)c1	1%	-4%	-15%	0%	-3%	-4%
